Assay results from PubChem BioAssay (NCATS).
Records with an inconclusive call do not appear. Where a call stands in place of a potency, no number is given. The source made the active and inactive calls. The call rests on the fitted dose curve; in most records, active means well fitted curve in the direction sought with a large enough effect; inconclusive means small, poorly fitted or top-dose-only effect, or another doubt; inactive means no such curve, though single readings can be large; an effect the other way counts as inactive or inconclusive.

Molecular target: N-terminal Xaa-Pro-Lys N-methyltransferase 1 (Homo sapiens) (UniProt Q9BV86)
Assay: qHTS Assay for Inhibitors of N-terminal methyltransferase 1 (NTMT1): LOPAC validation of the NTMT1 SAHH-coupled ThioGlo3 Assay (AID 1347143); further: nearly all actives have a fitted effect of over 70% in size
Conditions: recombinant NTMT1, SAHH-coupled ThioGlo3 fluorescence; series mostly up to 114 µM
Summary of the method: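 Fluorescence read-out (excitation 340nm, emission 450nm) of SAH-derived thiol, measured via SAHH coupling and ThioGlo3, taken immediately and after a 30 min room-temperature reaction, then normalized to the background read. Enzyme: NTMT1 at 125nM; cofactor SAM 100uM in the added reagent.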
Potency means the concentration at half of the fitted maximal effect.

Chain of N-terminal Xaa-Pro-Lys N-methyltransferase 1 (Homo sapiens) (Q9BV86 whole entry, looked up): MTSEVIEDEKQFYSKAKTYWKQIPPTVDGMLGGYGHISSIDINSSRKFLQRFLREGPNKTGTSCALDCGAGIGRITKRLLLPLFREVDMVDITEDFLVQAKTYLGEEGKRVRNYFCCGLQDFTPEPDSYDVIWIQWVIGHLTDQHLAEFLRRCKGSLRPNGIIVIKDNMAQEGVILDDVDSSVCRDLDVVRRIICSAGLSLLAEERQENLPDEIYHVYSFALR

`O=c1[nH]c2cc(C(F)(F)F)ccc2n1-c1cc(C(F)(F)F)ccc1O` was tested. Which Potency did it give?
The Potency was “inactive”.

For `O=C(Nc1cccc(C(=O)Nc2ccc(S(=O)(=O)O)c3cc(S(=O)(=O)O)cc(S(=O)(=O)O)c23)c1)Nc1cccc(C(=O)Nc2ccc(S(=O)(=O)O)c3cc(S(=O)(=O)O)cc(S(=O)(=O)O)c23)c1`, which Potency is on record?
Its Potency is “inactive”.

For `O=c1cc(-c2ccccc2)oc2c(O)c(O)ccc12`, which Potency is on record?
The Potency was 56.2 µM (active).

`NS(=O)(=O)c1ccc(-n2nc(C(F)(F)F)cc2-c2ccc(Cl)cc2)cc1` was tested. Which Potency did it give?
The Potency was “inactive”.

Molecular target: Furin (Homo sapiens) (UniProt P09958)
Assay: Furin counterscreen qHTS for Zika virus inhibitors (AID 1347149); further: nearly all actives have a fitted effect of over 70% in size
Conditions: furin enzymatic counterscreen, fluorogenic substrate; series mostly up to 57.5 µM
Summary of the method: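 Fluorogenic cleavage of BOC-RVRR-AMC (2 microM final, Km ~15 µM) was monitored (ex 340, em 450 nm) at 37C after 15 min RT preincubation of 5 nM furin with compounds in HEPES pH 7.0 buffer with CaCl2 and Triton X-100. Percent inhibition was fitted to a 4-parameter Hill curve.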

Chain of Furin (Homo sapiens) (P09958 whole entry, looked up): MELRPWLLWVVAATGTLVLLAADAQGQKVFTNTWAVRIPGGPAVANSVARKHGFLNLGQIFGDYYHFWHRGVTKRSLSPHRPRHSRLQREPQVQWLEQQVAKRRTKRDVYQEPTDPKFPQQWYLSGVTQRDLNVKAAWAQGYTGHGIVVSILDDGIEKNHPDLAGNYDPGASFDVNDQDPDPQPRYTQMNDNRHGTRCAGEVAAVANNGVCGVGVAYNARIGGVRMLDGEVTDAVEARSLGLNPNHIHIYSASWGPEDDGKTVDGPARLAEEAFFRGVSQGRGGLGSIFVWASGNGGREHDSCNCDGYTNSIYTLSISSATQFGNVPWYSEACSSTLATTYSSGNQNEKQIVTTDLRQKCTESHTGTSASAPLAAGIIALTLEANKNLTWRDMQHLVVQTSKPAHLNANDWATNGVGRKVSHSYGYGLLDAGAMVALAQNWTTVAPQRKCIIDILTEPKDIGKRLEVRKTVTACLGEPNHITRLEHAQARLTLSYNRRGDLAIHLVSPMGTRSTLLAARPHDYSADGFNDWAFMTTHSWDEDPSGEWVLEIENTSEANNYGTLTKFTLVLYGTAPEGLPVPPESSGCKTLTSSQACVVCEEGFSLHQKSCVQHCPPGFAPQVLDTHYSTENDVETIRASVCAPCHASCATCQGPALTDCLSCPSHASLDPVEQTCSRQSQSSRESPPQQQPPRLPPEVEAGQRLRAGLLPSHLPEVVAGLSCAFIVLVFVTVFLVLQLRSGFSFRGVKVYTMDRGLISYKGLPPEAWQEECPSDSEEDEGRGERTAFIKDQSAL

`C=C[C@@H]1CN2CC[C@@H]1C[C@H]2[C@H](O)c1ccnc2ccc(OC)cc12` was tested. Which Potency did it give?
The Potency was 24.1 µM (active).

Which Potency does the source give for `Cc1ccccc1CNc1ncnc2c1ncn2C1OC(CO)C(O)C1O` (stereo not drawn) here?
Its Potency is “inactive”.

With `CN1CCN(c2cc3c(nn2)Oc2ccccc2N3C)CC1` as the molecule, how does the Potency read?
The Potency was 11.8 µM (active).

Which Potency does the source give for `COc1ccc(Br)cc1S(=O)(=O)NC(=O)/C=C/c1ccccc1Cc1ccc2ccccc2c1` here?
Its Potency is 27 µM (active).

For `COC(=O)C1=C(C)NC(C)=C(C(=O)OC)C1c1cccc(NC(=O)NCCCN2CCC(c3cccc(OC)c3)CC2)c1`, which Potency is on record?
Its Potency is 30.3 µM (active).

With `CC[C@@H](C)[C@H]1O[C@]2(CC[C@H]1C)C[C@@H]1C[C@@H](CC=C(C)[C@@H](O[C@H]3C[C@H](OC)[C@@H](O[C@H]4C[C@H](OC)[C@@H](O)[C@H](C)O4)[C@H](C)O3)[C@@H](C)C=CC=C3CO[C@@H]4[C@H](O)C(C)=C[C@@H](C(=O)O1)[C@]34O)O2` as the molecule, how does the Potency read?
Its Potency is “inactive”.

System: Zika virus NS2B-NS3 protease (unlinked)
Assay: Optimization of GU AMC qHTS for Zika virus inhibitors: Unlinked NS2B-NS3 protease assay (AID 1347151); further: nearly all actives have a fitted effect of over 80% in size
Conditions: recombinant ZIKV NS2B-NS3 protease, fluorogenic AMC substrate; series mostly up to 52.5 µM
Summary of the method: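 Unlinked protease (25 nM final); buffer 10 mM Tris-HCl pH 8.0 + 0.01% Tween 20; AMC substrate; 15 min RT, dark; Δfluorescence normalized to no-inhibitor/no-enzyme controls; 4-parameter Hill fit.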

Which Potency does the source give for `O=C1NC(=O)/C(=C/c2ccc3nccnc3c2)S1` here?
Its Potency is “inactive”.

Which Potency does the source give for `CC(N)C(=O)OC(C)(C)Cc1ccc(Cl)cc1` (stereo not drawn) here?
The Potency was “inactive”.

Which Potency does the source give for `O=C(O)CC[C@@H](C(=O)O)N1C(=O)c2ccccc2C1=O` here?
Its Potency is “inactive”.

For `Cc1ccccc1CNc1ncnc2c1ncn2C1OC(CO)C(O)C1O` (stereo not drawn), which Potency is on record?
The Potency was “inactive”.

For `Nc1nc(Cl)nc2c1ncn2[C@@H]1O[C@H](COP(=O)(O)OP(=O)(O)OP(=O)(O)O)[C@@H](O)[C@H]1O`, which Potency is on record?
The Potency was “inactive”.

Which Potency does the source give for `CCCCC#Cc1nc(NC)c2ncn([C@@H]3O[C@H](CO)[C@@H](O)[C@H]3O)c2n1` here?
The Potency was “inactive”.

For `O=P(O)(O)C(Cl)(Cl)P(=O)(O)O`, which Potency is on record?
The Potency was “inactive”.

`C[N+](C)(C)CCOP(=O)(O)OP(=O)([O-])OC[C@H]1O[C@@H](n2ccc(N)nc2=O)[C@H](O)[C@@H]1O` was tested. Which Potency did it give?
The Potency was “inactive”.

For `CC1OC1P(=O)(O)O` (stereo not drawn), which Potency is on record?
The Potency was “inactive”.

For `COc1ccc(Br)cc1S(=O)(=O)NC(=O)/C=C/c1ccccc1Cc1ccc2ccccc2c1`, which Potency is on record?
The Potency was 5.32 µM (active).

Which Potency does the source give for `CN(C)c1nc(N)c(C(=O)N=C(N)N)nc1Cl` here?
Its Potency is “inactive”.

With `Fc1ccc(C(OCCCc2cnc[nH]2)c2ccc(F)cc2)cc1` as the molecule, how does the Potency read?
The Potency was “inactive”.

With `NCC1OC(O[C@H]2[C@H](O)[C@@H](OC3C(O)C(N)CC(N)C3OC3OC(CO)C(O)C(O)C3N)O[C@@H]2CO)C(N)C(O)C1O` (stereo partly drawn) as the molecule, how does the Potency read?
Its Potency is “inactive”.

`NC(N)=NC(=O)c1nc(Cl)c(N2CCCCCC2)nc1N` was tested. Which Potency did it give?
The Potency was “inactive”.

How did the Potency turn out when `CC(C)CC(NP(=O)(O)O[C@@H]1O[C@@H](C)[C@H](O)[C@@H](O)[C@H]1O)C(=O)NC(Cc1c[nH]c2ccccc12)C(=O)O` (stereo partly drawn) was run?
Its Potency is “inactive”.

Which Potency does the source give for `Fc1cccc(/C=N/N=C/c2cccc(F)c2)c1` here?
The Potency was “inactive”.

How did the Potency turn out when `COc1ccccc1CN[C@@H]1CCCN[C@@H]1c1ccccc1` was run?
Its Potency is “inactive”.

With `CN1CCc2cc(NC(=O)Nc3cccnc3)ccc21` as the molecule, how does the Potency read?
The Potency was “inactive”.

With `Nc1ccn([C@@H]2O[C@H](CO)[C@@H](O)[C@@H]2O)c(=O)n1` as the molecule, how does the Potency read?
Its Potency is “inactive”.

`CC(C)(NS(=O)(=O)c1ccc(Oc2ccc(F)cc2)cc1)C(=O)NO` was tested. Which Potency did it give?
The Potency was “inactive”.

`O=C1/C(=C/c2ccsc2)CC/C1=C\c1cccs1` was tested. Which Potency did it give?
Its Potency is “inactive”.

Which Potency does the source give for `CCCCCCCCCCCCCCCCCC(=O)OC(CC(=O)O)C[N+](C)(C)C` (stereo not drawn) here?
The Potency was “inactive”.

How did the Potency turn out when `Brc1c(Br)c(Br)c2n[nH]nc2c1Br` was run?
The Potency was 26.7 µM (active).

For `CO/N=C(\C(=O)N[C@@H]1C(=O)N2C(C(=O)O)=C(COC(C)=O)CS[C@H]12)c1csc(N)n1`, which Potency is on record?
The Potency was “inactive”.

How did the Potency turn out when `N=c1ccn2c(n1)O[C@H]1[C@H](O)[C@@H](CO)O[C@H]12` was run?
Its Potency is “inactive”.

With `NC(=S)c1ccc[n+]([C@@H]2O[C@@H](COP(=O)([O-])OP(=O)(O)OC[C@H]3O[C@@H](n4cnc5c(N)ncnc54)[C@H](OP(=O)(O)O)[C@@H]3O)C(O)C2O)c1` (stereo partly drawn) as the molecule, how does the Potency read?
Its Potency is “inactive”.

How did the Potency turn out when `O=[N+]([O-])c1ccc(CSc2ncnc3c2ncn3[C@@H]2O[C@H](CO)[C@@H](O)[C@H]2O)cc1` was run?
The Potency was “inactive”.

How did the Potency turn out when `CCCCN(CC)c1nc(C)nc2c1c(C)cn2-c1c(C)cc(C)cc1C` was run?
The Potency was 26.7 µM (active).

For `C[N+]1(C)C2CC(OC(=O)[C@H](CO)c3ccccc3)CC1C1OC12` (stereo partly drawn), which Potency is on record?
The Potency was “inactive”.

System: Zika virus NS2B-NS3 protease (linked construct)
Assay: Confirmatory screen NINDS AMC qHTS for Zika virus inhibitors (AID 1347152); further: nearly all actives have a fitted effect of over 70% in size
Conditions: Purified linked NS2B-NS3, AMC substrate fluorescence; series mostly up to 56.6 µM
Summary of the method: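 Enzyme (1 nM, linked construct) was preincubated with compound for 15 minutes at room temperature in 10 mM Tris-HCl pH 8.0 with 0.01% Tween 20. Bz-Nle-Lys-Arg-Arg-AMC was then added to 10 microM, and AMC fluorescence was recorded immediately and after 15 minutes.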

For `CN1CCN(c2cc3c(nn2)Oc2ccccc2N3C)CC1`, which Potency is on record?
The Potency was 10.5 µM (active).

For `COc1ccc(Br)cc1S(=O)(=O)NC(=O)/C=C/c1ccccc1Cc1ccc2ccccc2c1`, which Potency is on record?
The Potency was 10.8 µM (active).

With `COC(=O)C1=C(C)NC(C)=C(C(=O)OC)C1c1cccc(NC(=O)NCCCN2CCC(c3cccc(OC)c3)CC2)c1` as the molecule, how does the Potency read?
Its Potency is “inactive”.

With `CCCCN(CC)c1nc(C)nc2c1c(C)cn2-c1c(C)cc(C)cc1C` as the molecule, how does the Potency read?
The Potency was “inactive”.
